# Results reported in PubChem BioAssay (Tox21).
# Inconclusive results are not listed. Where a call stands in place of a potency, no number is given. The source holds several records for some structures; these can differ, active in one and inactive in another. Activity calls are given as the source filed them. Calls follow the shape of the dose curve; as a rule, active = well fitted curve in the direction sought with a large enough effect in the repeat runs; inconclusive = weak or mixed curves; inactive = no such curve, though single readings can be large; an effect the other way counts as inactive or inconclusive.
# Assay: A CellTox Green Cytotoxicity Assay to monitor cytotoxicity in HEK293 cells - 24 hour (AID 1224875); also: nearly all actives have a fitted effect of over 45% in size
# Conditions: CellTox Green fluorescence; series mostly up to 76.8 µM; activity change: at the top concentration
# In short: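 Read-out: fluorescence of a cell-impermeant cyanine dye staining DNA of dead cells, proportional to cytotoxicity. HEK293, 600 cells/well with reagent, compound (23 nL DMSO) added after 5 h; reads at 0, 8, 16, 24, 32, 40 h.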
SMILES,Potency,activity change
Cc1cc(Cl)ccc1OC(C)C(=O)O (stereo not given),inactive,–
CCOP(=S)(OCC)Oc1cc(C)nc(C(C)C)n1,inactive,–
Nc1ncc([N+](=O)[O-])s1,inactive,–
FC(F)(F)c1ccc(Cl)cc1,inactive,–
O=C(O)COc1ccccc1,inactive,–
CN(C)CCC#N,inactive,–
CCSC(=O)N1CCCCCC1,inactive,–
C/C=C/c1ccc2c(c1)OCO2,–,-4.19% (inactive)
CCOc1ccc(N)cc1,inactive,–
CCOP(=S)(OCC)Oc1ccc([N+](=O)[O-])cc1,inactive,–
COS(=O)(=O)OC,inactive,–
Nc1ccc([As](=O)(O)O)cc1,inactive,–
OCC(O)CCl (stereo not given),inactive,–
Nc1nc(N)nc(NC2CC2)n1,inactive,–
C=CCN=C=S,inactive,–
CNC(=O)O/N=C/C(C)(C)SC,inactive,–
Cc1ccc(N=C=O)cc1N=C=O,inactive,–
O=C(O)c1cc(Oc2ccc(C(F)(F)F)cc2Cl)ccc1[N+](=O)[O-],inactive,–
Cc1cccc(C)c1N,inactive,–
CNC(=O)O/N=C/C(C)(C)S(C)(=O)=O,inactive,–
[N-]=[N+]=CC(=O)OC[C@H](N)C(=O)O,–,"0.993% [at 35.3 µM, stronger effect = higher value] (inactive)"
C=CC(=O)OCC(CC)CCCC (stereo not given),inactive,–
Sc1ccccc1,inactive,–
Nc1ccc(N)cc1,inactive,–
CSc1nnc(C(C)(C)C)c(=O)n1N,inactive,–
CNC(=O)Oc1cccc2ccccc12,inactive,–
O=C/C=C/c1ccccc1,inactive,–
C[C@H]1C(=O)O[C@@H]2CCN3CC=C(COC(=O)[C@](C)(O)[C@]1(C)O)[C@H]23,inactive,–
Nc1cccc(Cl)c1,inactive,–
COc1cc(-c2ccc(N)c(OC)c2)ccc1N,inactive,–

# Assay: A CellTox Green Cytotoxicity Assay to monitor cytotoxicity in HepG2 cells - 16 hour (AID 1224876); also: nearly all actives have a fitted effect of over 45% in size; also: potency is read from the fitted curve at half-maximal effect
# Conditions: CellTox Green fluorescence; series mostly up to 76.8 µM; cytotoxicity increase: at the top concentration
# In short: (§1)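 HepG2, 600 cells/well premixed w/ CellTox Green; 5 h settle, 37 C/5% CO2; pintool cpd add (DMSO); 37 C, 40 h; fluorescence read at 0, 8, 16, 24, 32, 40 h.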
SMILES,cytotoxicity increase,Potency
Cc1cc(Cl)ccc1OC(C)C(=O)O (stereo not given),1.21% (inactive),–
CCOP(=S)(OCC)Oc1cc(C)nc(C(C)C)n1,–,inactive
Nc1ncc([N+](=O)[O-])s1,–,inactive
FC(F)(F)c1ccc(Cl)cc1,–,inactive
O=C(O)COc1ccccc1,–,inactive
CN(C)CCC#N,–,inactive
CCSC(=O)N1CCCCCC1,–,inactive
C/C=C/c1ccc2c(c1)OCO2,–,inactive
CCOc1ccc(N)cc1,–,inactive
CCOP(=S)(OCC)Oc1ccc([N+](=O)[O-])cc1,–,inactive
COS(=O)(=O)OC,–,inactive
Nc1ccc([As](=O)(O)O)cc1,–,inactive
OCC(O)CCl (stereo not given),–,inactive
Nc1nc(N)nc(NC2CC2)n1,–,inactive
C=CCN=C=S,–,inactive
CNC(=O)O/N=C/C(C)(C)SC,–,inactive
Cc1ccc(N=C=O)cc1N=C=O,–,inactive
O=C(O)c1cc(Oc2ccc(C(F)(F)F)cc2Cl)ccc1[N+](=O)[O-],–,inactive
Cc1cccc(C)c1N,–,inactive
CNC(=O)O/N=C/C(C)(C)S(C)(=O)=O,–,inactive
[N-]=[N+]=CC(=O)OC[C@H](N)C(=O)O,–,27.5 µM (active) and inactive
C=CC(=O)OCC(CC)CCCC (stereo not given),–,inactive
Sc1ccccc1,–,inactive
Nc1ccc(N)cc1,–,inactive
CSc1nnc(C(C)(C)C)c(=O)n1N,–,inactive
CNC(=O)Oc1cccc2ccccc12,–,inactive
O=C/C=C/c1ccccc1,–,inactive
C[C@H]1C(=O)O[C@@H]2CCN3CC=C(COC(=O)[C@](C)(O)[C@]1(C)O)[C@H]23,–,inactive
Nc1cccc(Cl)c1,–,inactive
COc1cc(-c2ccc(N)c(OC)c2)ccc1N,–,inactive

# Assay: qHTS RealTime-Glo MT Cell Viability Assay in HepG2 cells - 32 hour (AID 1224877); also: nearly all actives have a fitted effect of over 55% in size
# Conditions: RealTime-Glo luminescence; series mostly up to 76.8 µM; activity change, negative = cytotoxic: at the top concentration
# In short: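 Real-time, nonlytic viability: 600 HepG2 cells/well mixed with NanoLuc enzyme plus prosubstrate; 5 h settle, compound (DMSO) added by pintool; luminescence monitored over 40 h at 37 C.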
row,SMILES,outcome
1,Cc1cc(Cl)ccc1OC(C)C(=O)O (stereo not given),inactive
2,CCOP(=S)(OCC)Oc1cc(C)nc(C(C)C)n1,inactive
3,Nc1ncc([N+](=O)[O-])s1,inactive
4,FC(F)(F)c1ccc(Cl)cc1,inactive
5,O=C(O)COc1ccccc1,inactive
6,CN(C)CCC#N,inactive
7,CCSC(=O)N1CCCCCC1,inactive
8,C/C=C/c1ccc2c(c1)OCO2,inactive
9,CCOc1ccc(N)cc1,inactive
10,CCOP(=S)(OCC)Oc1ccc([N+](=O)[O-])cc1,inactive
11,COS(=O)(=O)OC,inactive
12,Nc1ccc([As](=O)(O)O)cc1,inactive
13,OCC(O)CCl (stereo not given),inactive
14,Nc1nc(N)nc(NC2CC2)n1,inactive
15,C=CCN=C=S,inactive
16,CNC(=O)O/N=C/C(C)(C)SC,inactive
17,Cc1ccc(N=C=O)cc1N=C=O,inactive
18,O=C(O)c1cc(Oc2ccc(C(F)(F)F)cc2Cl)ccc1[N+](=O)[O-],inactive
19,Cc1cccc(C)c1N,inactive
20,CNC(=O)O/N=C/C(C)(C)S(C)(=O)=O,inactive
21,[N-]=[N+]=CC(=O)OC[C@H](N)C(=O)O,inactive
22,C=CC(=O)OCC(CC)CCCC (stereo not given),inactive
23,Sc1ccccc1,inactive
24,Nc1ccc(N)cc1,inactive
25,CSc1nnc(C(C)(C)C)c(=O)n1N,inactive
26,CNC(=O)Oc1cccc2ccccc12,inactive
27,O=C/C=C/c1ccccc1,inactive
28,C[C@H]1C(=O)O[C@@H]2CCN3CC=C(COC(=O)[C@](C)(O)[C@]1(C)O)[C@H]23,inactive
29,Nc1cccc(Cl)c1,inactive
30,COc1cc(-c2ccc(N)c(OC)c2)ccc1N,inactive

# Assay: A CellTox Green Cytotoxicity Assay to monitor cytotoxicity in HepG2 cells - 24 hour (AID 1224878); also: nearly all actives have a fitted effect of over 45% in size; also: potency is read from the fitted curve at half-maximal effect
# Conditions: CellTox Green fluorescence; series mostly up to 76.8 µM; cytotoxicity: at the top concentration
# In short: as §1
row,SMILES,Potency
1,Nc1ncc([N+](=O)[O-])s1,inactive
2,FC(F)(F)c1ccc(Cl)cc1,inactive
3,CCSC(=O)N1CCCCCC1,inactive
4,C/C=C/c1ccc2c(c1)OCO2,inactive
5,CCOc1ccc(N)cc1,inactive
6,CCOP(=S)(OCC)Oc1ccc([N+](=O)[O-])cc1,inactive
7,COS(=O)(=O)OC,inactive
8,Nc1ccc([As](=O)(O)O)cc1,inactive
9,OCC(O)CCl (stereo not given),inactive
10,Cc1ccc(N=C=O)cc1N=C=O,inactive
11,O=C(O)c1cc(Oc2ccc(C(F)(F)F)cc2Cl)ccc1[N+](=O)[O-],inactive
12,Cc1cccc(C)c1N,inactive
13,CNC(=O)O/N=C/C(C)(C)S(C)(=O)=O,inactive
14,[N-]=[N+]=CC(=O)OC[C@H](N)C(=O)O,24.5 µM (active) and inactive
15,Nc1ccc(N)cc1,inactive
16,CSc1nnc(C(C)(C)C)c(=O)n1N,inactive
17,CNC(=O)Oc1cccc2ccccc12,inactive
18,C[C@H]1C(=O)O[C@@H]2CCN3CC=C(COC(=O)[C@](C)(O)[C@]1(C)O)[C@H]23,inactive
19,Nc1cccc(Cl)c1,inactive
20,COc1cc(-c2ccc(N)c(OC)c2)ccc1N,inactive
